Tests used:
Assay in all cases: PBM binding z-score (relative to random genomic background probes); higher = stronger binding; sequences stand for … in GC…GCGATTGACAGCGTAGAATGAAGG
[1] = system: FXR:RXRa (NR concentration 270 nM, RXRa partner concentration 90 nM)
How it was run: (§1)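 Binding buffer was PBS pH 7.4 with 2% milk, 0.02% Triton X-100, 1 mM DTT, 0.2 mg/mL BSA and 0.4 mg/ml salmon testes DNA. In it, ligand-free nuclear receptor dimers were incubated 1 h on custom Agilent 4×180K protein-binding microarrays carrying double-stranded probes. Antibodies against each partner (one per run) detected binding, and z-scores were calculated against random background probes after regression normalization of scanned fluorescence.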

[2] = system: LXRa:RXRa (NR concentration 270 nM, RXRa partner concentration 90 nM)
How it was run: as §1

[3] = system: LXRa homodimer (NR concentration 270 nM)
How it was run: as §1

[4] = system: LXRb:RXRa (NR concentration 270 nM, RXRa partner concentration 90 nM)
How it was run: as §1

[5] = system: LXRb homodimer (NR concentration 270 nM)
How it was run: as §1

[6] = system: PPARa:RXRa (NR concentration 270 nM, RXRa partner concentration 90 nM)
How it was run: as §1

[7] = system: PPARg:RXRa (NR concentration 180 nM, RXRa partner concentration 90 nM)
How it was run: as §1

[8] = system: PPARg:RXRa 270nM:90nM, anti-RXR (NR concentration 270 nM, RXRa partner concentration 90 nM)
How it was run: as §1

[9] = system: PPARg:RXRa 30nM:10nM, anti-RXR (NR concentration 30 nM, RXRa partner concentration 10 nM)
How it was run: as §1

[10] = system: PPARg:RXRa 90nM:30nM, anti-RXR (NR concentration 90 nM, RXRa partner concentration 30 nM)
How it was run: as §1

Sequence	PBM binding z-score [1]	PBM binding z-score [2]	PBM binding z-score [3]	PBM binding z-score [4]	PBM binding z-score [5]	PBM binding z-score [6]	PBM binding z-score [7]	PBM binding z-score [8]	PBM binding z-score [9]	PBM binding z-score [10]
ATCTCGAGGTAACAAGTTCAGTGAAAGAGAGGAC	0.617	0.888	0.333	0.61	0.253	1.51	0.717	0.867	-0.0837	0.456
ACTATTAGTAGACTTAGGGCAACCGATACGACGC	-0.142	-0.0337	0.0948	-0.377	0.454	-0.25	1.13	0.419	0.331	0.394
TCGAATAGGTTACCAATGGGGCATTCAGCTTTCT	0.65	2.61	-0.377	2	-0.392	1.87	0.255	1.75	2.94	2.43
AGTATTAGTTGAGACGAGGGCAACCGATAGGTTG	0.842	0.556	0.129	0.258	0.115	0.567	0.552	0.313	0.0784	0.559
ATCTCTAGGTAATACTCAGTTCAGTGAAGAACGC	0.748	1.03	1.19	0.468	1.55	0.541	0.424	0.567	0.572	0.52
CCTACTGGACCAAAGGTCATTGATTCCAATGCTC	4.9	5.68	5.86	5.23	2.31	6.24	10.5	9.96	10.5	10.8
ATACCAAGGTGATCGTGACGTCGTTGATACTAAC	0.364	0.342	0.147	0.547	-0.176	0.36	0.582	0.302	-0.0759	0.172
TCTCGGACGACACGAAGGTCAGAGCTTTCCAGAG	1.58	0.965	-0.0974	1.17	-0.374	1.96	0.474	1.77	2.37	2.15
GCTGCTAGGTCAACTGATGGTCAGGTAAAGCTCG	4.16	2.9	0.318	2.37	0.0406	3.7	2.95	3.33	0.765	1.9
CGAACTAGGTCATTTACAGGACAGTGAATAGTAA	4.33	3.3	1.29	2.69	0.887	4.56	6.79	6.09	3.53	5.66
ACTATTAGTGGAGACGAGGGCAACCGATAGGTTG	0.0192	-0.21	-0.488	-0.347	-0.31	-0.00529	0.674	0.335	-0.0792	0.232
CAAACTAGGTCAAAGGTGAAAGTCGAGCCAACCA	6.6	5.02	0.751	4.52	0.619	7.19	13.3	10.7	12.4	13.5
TCATATAGGTAAACAGGTGAAACTCCGTAAGTTA	0.937	1.06	0.143	0.976	-0.264	2.64	2.96	3.47	4.07	3.7
ACTAGCTGGTCAGCTGAGGTCACACACAATTCGG	3.62	3.57	2.15	3.21	-0.0797	3.58	1.76	2.01	0.341	0.958
CCTACTGGGCCACGAAAGGTCAATGATTCAGTGA	3.22	4.61	2.93	3.95	-0.0572	4.44	4.52	4.6	1.66	3.59
TCTGCTAGGTCACTTGGTCAGCTAACGAGCTGCC	2.56	2.03	-0.292	1.38	0.874	2.97	2.53	3.31	1.62	2.28
CAAACTAGGTCACCGGAAGGTCAAAATCCGCATG	5.79	5.77	4.45	5.33	1.71	6.21	9.82	7.79	5.96	7.63
CCTAGTTGGTTAGGAGGTCACACACCGGATATGA	3.07	3.38	2.02	3.21	0.635	4.02	2.54	3.3	1.25	2.81
TCGAGTAGGTTAGTCGGGGGATTCAGCCAACATA	0.552	0.506	-0.00348	2.06	6.46	1.13	0.0949	1.49	1.26	1.28
TCATATAGGTAAATACTAGGTGAAAGTCCGATCT	1.19	1.08	0.534	0.889	0.276	2.16	2.46	3.26	4.4	3.92
TCTGCAAGGTCAGTTGGTCAGCTAACGAGCTGCC	4.25	2.88	-0.037	2.09	1.17	3.4	1.45	2.47	1.5	1.72
CCTATAAGTTGACCATAAGGGCAACCGAAGCTCG	1.36	0.588	0.467	0.379	0.387	0.93	0.632	0.292	0.0132	-0.0263
TTACCAAGGTGAAAGGTCGCTGATGCACGCCTTG	2.82	2.6	-0.188	2.24	-0.623	5.25	8.28	8.53	7.04	9.59
CCTAGCAGGCCAGGCTCACTCAAGCATTTCGCTT	-0.543	-0.545	-0.346	-0.706	-0.617	-0.794	-0.439	-0.638	-1.13	-0.853

Sequence	PBM binding z-score [1]	PBM binding z-score [2]	PBM binding z-score [3]	PBM binding z-score [4]	PBM binding z-score [5]	PBM binding z-score [6]	PBM binding z-score [7]	PBM binding z-score [8]	PBM binding z-score [9]	PBM binding z-score [10]
CCTTACGGGTCACGAGGCTATAGCACGACGAGCG	6.52	3.97	0.0117	3.26	-0.222	5.83	6.52	5.91	2.64	4.4
AATGCAGGGTCATCGTAGGCCAGAGTACGCACAG	7.22	6.03	1.22	4.54	-0.0477	5.97	6.45	5.75	2.6	4.62
TCTCGGAGGACACGAAGGCCAGAGCTTTCCAGAG	0.413	-0.099	-0.863	-0.477	-0.953	0.156	-0.048	0.609	1.81	1.36
CCAGACAGGTTAAAGGTAACTCAGTCTGGTACGC	1.95	1.84	0.195	1.63	-0.137	3.7	4.55	4.78	3.23	5.29
CCTAGCAGGCCAATCTCGGTCACTCAAGGCTTGA	0.604	2.68	0.339	-0.0855	-0.585	0.406	-0.312	-0.384	-1.26	-0.439
TCCTATAGGTAAACAGGTGAAAGTCCGTAAGTTA	0.613	0.51	0.24	0.845	-0.235	2.07	1.63	2.96	3.27	3.17
CGAACTAGGTCAGAACAGGACAGTAAAGGATGAT	1.48	0.875	-0.0273	0.738	-0.326	3.33	5.37	4.63	1.83	3.65
AGTTAAAGTTCATCTAGGTAACGTAAGATATGCT	6.36	6.33	5.76	3.75	2.33	4.67	4.77	4.99	2	4.03
TAGCCTAGGTTATTCAGGGGCCAGTATAGAAAGC	0.502	1.27	-0.0903	1.24	0.216	0.523	0.241	-0.0507	-0.33	0.0793
ATCTCTAGGTAAGACTCAGTCCAGTGAAGAACGC	0.392	0.554	-0.00583	-0.0175	0.668	-0.0468	0.17	0.258	0.405	0.142
GATACAGGGACAGCTAGAGGCCAGAGTATGGAAA	-0.243	-0.821	-0.464	-0.674	-0.57	-0.178	0.636	-0.579	-0.2	-0.369
TCATATAGGTAGATGCTAGGTGAAAGTCCGATCT	0.567	0.862	0.165	0.357	-0.423	0.819	0.568	1.87	3.53	2.7
TAGCCTAGGTCATTCAGGGGCCAGTATCGAAAGC	4.39	3.78	0.945	3.2	1.1	3.76	1.95	2.11	0.0848	0.958
ATCGAAAGGTCGAAGGTGGGTATACCCACCCGAA	4.08	3.18	0.0928	2.34	0.437	4.28	3.74	3.99	1.28	2.77
CATACATGGTCAGCTAGGCCAGAGTAGGGACGGC	-0.504	-0.26	-0.736	-0.962	-0.25	-1.12	0.342	-0.789	-0.741	-0.753
ATCTCTAGGTAACCAAGTCCAGTGAATGCCGAAC	0.284	0.199	-0.00888	0.0348	0.546	0.54	0.444	0.891	0.172	0.381
CCTACTGGGGCAAGGTCATTGATCAGTCAAAGCA	3.59	3.26	1.02	2.98	-0.569	4.29	5.81	5.36	2.53	4.8
CGTATTAGTTGACCATAAGGGCAACCGAAGCTCG	0.6	0.437	0.259	0.258	0.134	0.617	0.684	0.523	-0.0743	0.805
TCTTGTAGATCAACAGGAGGTTAAGCAAGATCGA	0.257	0.838	-0.069	0.853	-0.368	1.48	0.076	1.47	2.39	1.74
CCGACTGGGCCATCAGGTCATTGATATCAACGTT	1.52	1.05	0.75	1.38	-0.6	2.19	1.69	2.75	0.458	1.85
AGAACGAGGGCACGCTGAGTGGATAGCAGAGTAG	0.65	0.494	-0.357	-0.0395	-1.03	1.77	1.99	1.64	0.26	1.29
CCGACTGGGGCAGAAAAGTTACCATACCATCCGG	-0.281	-0.694	-0.371	-0.55	-1.1	-0.413	0.56	-0.294	-0.571	-0.517
AGAATGAGGTTACCAAAGATCAGGGAGACGCTTG	2.11	6.33	-0.321	3.23	-0.156	3.38	2.8	2.92	1.02	2.15
ATACCAAGGTGATTGTGAGGTCGTTGATACTAAC	2.01	2.09	1.51	1.81	0.313	1.79	0.442	0.649	0.0726	0.48

Source: the supplement of paper PMC6555819
